From PubChem BioAssay (EPA / NIEHS)
Calls of active or inactive are those of the source. Rule for the calls: active = hit-call score of the fitted dose curve at least 0.9, where 1 is the maximum; inactive = score below 0.9.

What was measured:
[1] = BSK_hDFCGF_Proliferation: Cell Proliferation Assessment in the BioMAP Diversity Plus: hDFCGF Assay (AID 2283059); conditions: primary human foreskin fibroblasts;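 note: curves fitted for both rise and fall of signal versus DMSO baseline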
Method in brief: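 Total protein read at 560 nm after 0.1% SRB staining of TCA-fixed human skin fibroblasts, […]. Activity is fitted in both directions relative to DMSO as baseline.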

[2] = read-out: Macrophage colony-stimulating factor (MCSF), CSF1 (gene 1435); test: BSK_hDFCGF_MCSF: BioMAP Diversity Plus: hDFCGF Assay for Macrophage colony-stimulating factor (MCSF) Biomarker Activity (AID 2283060); conditions: primary human foreskin fibroblasts; actives raise or lower the signal
Method in brief: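 ELISA read-out of M-CSF in human dermal foreskin fibroblast cultures, 24 h after chemical dosing; gain or loss of signal fitted bidirectionally relative to DMSO baseline.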

[3] = BSK_hDFCGF_SRB: Viability Assessment in the BioMAP Diversity Plus: hDFCGF Assay (AID 2283061); conditions: primary human foreskin fibroblasts;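 note: cells exposed to compound for 24 h before the read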
Method in brief: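 Primary human foreskin fibroblasts; 24 h post-dose; fixed 10% TCA, stained 0.1% SRB, A560 read; total protein as overt cytotoxicity measure; curves fit bidirectionally vs DMSO control.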

[4] = read-out: TIMP metallopeptidase inhibitor 1 (TIMP1), TIMP1 (gene 7076); test: BSK_hDFCGF_TIMP1: BioMAP Diversity Plus: hDFCGF Assay for TIMP metallopeptidase inhibitor 1 (TIMP1) Biomarker Activity (AID 2283062); conditions: primary human foreskin fibroblasts; actives raise or lower the signal
Method in brief: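 ELISA readout of TIMP-1 from human dermal foreskin fibroblast cultures 24 h post-dosing. Curves were fitted in both directions against DMSO baseline, with SRB total-protein staining in parallel cultures as a cytotoxicity check.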

[5] = read-out: Monokine induced gamma interferon (MIG), CXCL9 (gene 4283); test: BSK_hDFCGF_MIG: BioMAP Diversity Plus: hDFCGF Assay for Monokine induced gamma interferon (MIG) Biomarker Activity (AID 2283063); conditions: primary human foreskin fibroblasts; actives raise or lower the signal
Method in brief: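 Fibroblasts (human foreskin, primary) dosed, 24 h, MIG by ELISA; fit bidirectional vs DMSO.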

[6] = read-out: Matrix Metallopeptidase 1 (MMP1), MMP1 (gene 4312); test: BSK_hDFCGF_MMP1: BioMAP Diversity Plus: hDFCGF Assay for Matrix Metallopeptidase 1 (MMP1) Biomarker Activity (AID 2283064); conditions: primary human foreskin fibroblasts; actives raise or lower the signal
Method in brief: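 hDFCGF primary fibroblasts (human foreskin); chemical added; 24 h; MMP1 by ELISA; bidirectional fit vs DMSO.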

[7] = read-out: Vascular cell adhesion molecule 1 (VCAM1), VCAM1 (gene 7412); test: BSK_hDFCGF_VCAM1: BioMAP Diversity Plus: hDFCGF Assay for Vascular cell adhesion molecule 1 (VCAM1) Biomarker Activity (AID 2283065); conditions: primary human foreskin fibroblasts; actives raise or lower the signal
Method in brief: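 ELISA read-out of VCAM-1 on human skin fibroblasts, 24 h post-dose; gain or loss of signal fitted bidirectionally against DMSO baseline.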

[8] = read-out: Plasminogen activator inhibitor-1 (PAI1), SERPINE1 (gene 5054); test: BSK_hDFCGF_PAI1: BioMAP Diversity Plus: hDFCGF Assay for Plasminogen activator inhibitor-1 (PAI1) Biomarker Activity (AID 2283066); conditions: primary human foreskin fibroblasts; actives raise or lower the signal
Method in brief: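 Human foreskin fibroblasts in the hDFCGF system were dosed with compound for 24 h; PAI-1 was quantified by ELISA. Bidirectional curve fitting used DMSO as negative control and baseline.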

[9] = read-out: Interferon-gamma inducible Protein 10 (IP10), CXCL10 (gene 3627); test: BSK_KF3CT_IP10: BioMAP Diversity Plus: KF3CT Assay for Interferon-gamma inducible Protein 10 (IP10) Biomarker Activity (AID 2283068); conditions: primary human keratinocytes with fibroblasts; actives raise or lower the signal
Method in brief: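 Human keratinocyte plus foreskin fibroblast primary co-culture exposed to test chemical for 24 h; IP-10 measured by ELISA. Concentration-response fitted bidirectionally against DMSO control as baseline.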

[10] = BSK_KF3CT_SRB: Viability Assessment in the BioMAP Diversity Plus: KF3CT Assay (AID 2283069); conditions: primary human keratinocytes with fibroblasts;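 note: total protein by sulforhodamine B staining as a cytotoxicity measure; read 24 h after compound addition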
Method in brief: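 Keratinocytes co-cultured with foreskin fibroblasts (human primary); chemical added, 24 h; fix 10% TCA, stain 0.1% SRB, A560. Bidirectional fit vs DMSO.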

[11] = read-out: Interleukin-1 alpha (IL1a), IL1A (gene 3552); test: BSK_KF3CT_IL1a: BioMAP Diversity Plus: KF3CT Assay for Interleukin-1 alpha (IL1a) Biomarker Activity (AID 2283070); conditions: primary human keratinocytes with fibroblasts; actives raise or lower the signal
Method in brief: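 Chemicals were dosed onto co-cultured human keratinocytes and foreskin fibroblasts, IL-1a was quantified by ELISA at 24 h, and activity was fitted in both directions relative to DMSO controls.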

[12] = read-out: TIMP metallopeptidase inhibitor 2 (TIMP2), TIMP2 (gene 7077); test: BSK_KF3CT_TIMP2: BioMAP Diversity Plus: KF3CT Assay for TIMP metallopeptidase inhibitor 2 (TIMP2) Biomarker Activity (AID 2283071); conditions: primary human keratinocytes with fibroblasts; actives raise or lower the signal
Method in brief: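 Human primary keratinocyte/foreskin fibroblast co-culture dosed with chemical and sampled at 24 h. TIMP-2 levels quantified by ELISA; bidirectional fitting against DMSO negative control as baseline.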

[13] = read-out: Transforming growth factor beta 1 (TGFb1), TGFB1 (gene 7040); test: BSK_KF3CT_TGFb1: BioMAP Diversity Plus: KF3CT Assay for Transforming growth factor beta 1 (TGFb1) Biomarker Activity (AID 2283072); conditions: primary human keratinocytes with fibroblasts; actives raise or lower the signal
Method in brief: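 Human keratinocyte plus foreskin fibroblast primary co-culture, dosed with chemical for 24 h. TGF-b1 quantified by ELISA. Activity fitted bidirectionally against DMSO negative control as baseline.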

[14] = read-out: C-C motif chemokine 2 (Homo sapiens) (UniProt P13500); test: BSK_KF3CT_MCP1: BioMAP Diversity Plus: KF3CT Assay for Monocyte Chemoattractant Protein 1 (MCP1/CCL2) Biomarker Activity (AID 2283073); conditions: primary human keratinocytes with fibroblasts; actives raise or lower the signal
Method in brief: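 KF3CT skin co-culture (keratinocytes/foreskin fibroblasts), 24 h post-dose; MCP-1 by ELISA; gain/loss of signal fit bidirectionally vs DMSO baseline.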

[15] = read-out: Matrix Metallopeptidase 9 (MMP9), MMP9 (gene 4318); test: BSK_KF3CT_MMP9: BioMAP Diversity Plus: KF3CT Assay for Matrix Metallopeptidase 9 (MMP9) Biomarker Activity (AID 2283074); conditions: primary human keratinocytes with fibroblasts; actives raise or lower the signal
Method in brief: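 Human keratinocyte/foreskin fibroblast co-culture; compound added; 24 h; MMP-9 by ELISA; bidirectional fit vs DMSO baseline.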

[16] = read-out: urokinase plasminogen activator (uPA), PLAU (gene 5328); test: BSK_KF3CT_uPA: BioMAP Diversity Plus: KF3CT Assay for urokinase plasminogen activator (uPA) Biomarker Activity (AID 2283075); conditions: primary human keratinocytes with fibroblasts; actives raise or lower the signal
Method in brief: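 ELISA readout of uPA, analyzed for signal gain or loss relative to DMSO, from a human primary keratinocyte–foreskin fibroblast co-culture measured 24 h after chemical treatment.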

CD40, CD40 (gene 958) = test: BSK_LPS_CD40: BioMAP Diversity Plus: LPS Assay for CD40 Biomarker Activity (AID 2283076); conditions: primary human HUVEC with PBMC; actives raise or lower the signal
Method in brief: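 ELISA readout of CD40 in HUVEC/PBMC co-culture (BSK_LPS system), 24 h post-dosing; bidirectional curve fit, DMSO baseline; parallel SRB total-protein staining for cytotoxicity.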

[17] = read-out: Interleukin-8 (IL8), CXCL8 (gene 3576); test: BSK_LPS_IL8: BioMAP Diversity Plus: LPS Assay for Interleukin-8 (IL8) Biomarker Activity (AID 2283078); conditions: primary human HUVEC with PBMC; actives raise or lower the signal
Method in brief: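 HUVEC + PBMC co-culture, LPS-activated; test chemicals dosed, IL-8 read by ELISA at 24 h. Bidirectional curve fit vs DMSO baseline (gain or loss of signal).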

[18] = read-out: Intercellular Adhesion Molecule 1 (ICAM1), ICAM1 (gene 3383); test: BSK_KF3CT_ICAM1: BioMAP Diversity Plus: KF3CT Assay for Intercellular Adhesion Molecule 1 (ICAM1) Biomarker Activity (AID 2283067); conditions: primary human keratinocytes with fibroblasts; actives raise or lower the signal
Method in brief: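 ELISA readout of ICAM-1; KF3CT human skin co-culture (keratinocytes + foreskin fibroblasts), 24 h post-dose; gain/loss fit vs DMSO baseline.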

[19] = read-out: E-selectin (Homo sapiens) (UniProt P16581); test: BSK_LPS_Eselectin: BioMAP Diversity Plus: LPS Assay for Eselectin Biomarker Activity (AID 2283077); conditions: primary human HUVEC with PBMC; actives raise or lower the signal
Method in brief: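 ELISA readout of E-selectin, 24 h post-dose, HUVEC + PBMC co-culture (LPS system). Gain or loss of signal vs DMSO baseline, bidirectional fit.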

Measured: AC50

E-selectin (Homo sapiens), sequence (P16581 whole entry, looked up): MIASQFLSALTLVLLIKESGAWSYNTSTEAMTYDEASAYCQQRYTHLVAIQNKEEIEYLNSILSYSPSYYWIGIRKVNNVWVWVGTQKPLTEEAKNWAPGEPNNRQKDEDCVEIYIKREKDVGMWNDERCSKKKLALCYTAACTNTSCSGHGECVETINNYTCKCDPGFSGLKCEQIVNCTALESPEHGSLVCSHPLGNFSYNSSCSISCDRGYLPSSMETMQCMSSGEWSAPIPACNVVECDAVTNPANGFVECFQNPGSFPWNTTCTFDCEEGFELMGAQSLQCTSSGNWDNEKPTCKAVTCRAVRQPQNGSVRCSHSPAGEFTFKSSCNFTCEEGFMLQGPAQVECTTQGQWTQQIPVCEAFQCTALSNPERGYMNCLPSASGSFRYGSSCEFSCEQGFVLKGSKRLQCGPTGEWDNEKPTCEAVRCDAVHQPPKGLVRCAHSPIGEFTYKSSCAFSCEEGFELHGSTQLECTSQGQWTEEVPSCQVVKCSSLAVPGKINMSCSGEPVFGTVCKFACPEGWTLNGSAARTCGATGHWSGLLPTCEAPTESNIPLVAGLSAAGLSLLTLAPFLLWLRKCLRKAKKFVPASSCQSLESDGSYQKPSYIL

CC(C)(C)c1ccc(O)cc1
inactive: [1] | [2] | [3] | [4] | [5] | [6] | [7] | [8] | [9] | [10] | [11] | [12] | [13] | [14] | [15] | [16] | CD40, CD40 (gene 958) | [17]

COP(=O)(O)OC
inactive: [1] | [2] | [3] | [4] | [5] | [6] | [7] | [8] | [18] | [10] | [11] | [12] | [13] | [14] | [16] | CD40, CD40 (gene 958) | [17]

Cc1cccc(N)c1
inactive: [2] | [3] | [4] | [5] | [6] | [7] | [8] | [9] | [10] | [11] | [12] | [13] | [16] | CD40, CD40 (gene 958) | [17]
active: [1] 0.148 µM

CCCCc1ccccc1
inactive: [1] | [2] | [3] | [4] | [5] | [6] | [7] | [8] | [18] | [10] | [11] | [12] | [13] | [14] | [16] | CD40, CD40 (gene 958) | [19] | [17]
